# Measured values from publication PMC5540273 (PLoS ONE, 2017).
# Tests used:
# Conditions in all cases: concentration: 1 μM, replicates: in singlicate; n = 1
# ERK1 = system: T1, ERK1
# T1 construct: gene MAPK3
# ERK2 = system: T2, ERK2
# T2 construct: gene MAPK1
# ERK3 = system: T3, ERK3
# T3 construct: gene MAPK6
# ERK4 = system: T4, ERK4
# T4 construct: gene MAPK4
# ERK5 = system: T5, ERK5
# T5 construct: gene MAPK7
# ERK8 = system: T6, ERK8
# T6 construct: gene MAPK15
# ERN1 = system: ERN1
# FAK = system: T7, FAK
# T7 construct: gene PTK2
# FER = system: FER
# FES = system: FES
# FGFR1 = system: FGFR1
# FGFR2 = system: FGFR2
# FGFR3 = system: FGFR3
# FGFR4 = system: FGFR4
# FGR = system: FGR
# FLT1 = system: FLT1
# FLT3-autoinhibited = system: FLT3-autoinhibited
# FLT3 = system: FLT3
# FLT4 = system: FLT4
# FRK = system: FRK
# 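Also: KINOMEscan kinase panel screen.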
Structure (SMILES),%Inh (ERK1) [%],%Inh (ERK2) [%],%Inh (ERK3) [%],%Inh (ERK4) [%],%Inh (ERK5) [%],%Inh (ERK8) [%],%Inh (ERN1) [%],%Inh (FAK) [%],%Inh (FER) [%],%Inh (FES) [%],%Inh (FGFR1) [%],%Inh (FGFR2) [%],%Inh (FGFR3) [%],%Inh (FGFR4) [%],%Inh (FGR) [%],%Inh (FLT1) [%],%Inh (FLT3-autoinhibited) [%],%Inh (FLT3) [%],%Inh (FLT4) [%],%Inh (FRK) [%]
Cc1ccc(C)c(NC(=O)Nc2ccc(C)c(-c3ccc(C(=O)Nc4ccncc4)cc3)c2)c1 [GSK1398473],0,16,9,28,0,0,0,0,13,0,0,0,10,3,16,48,0,91.8,39,50
Cc1cccc(Nc2nc(N[C@H]3CCCC[C@H]3N)ncc2C(N)=O)c1.Cl [GSK986310],8,27,27,49,0,0,2,12,84,0,24,4,3,15,56,43,1,23,24,19
CN(C)CCNS(=O)(=O)c1ccc(-c2ccnc3[nH]ccc23)cc1 [GSK977620],2,1,3,10,0,0,8,0,41,0,33,9,5,0,4,38,11,65,15,6
Nc1ncc(-c2cn[nH]c2)c2scc(-c3ccc4c(c3)CCN4C(=O)Cc3ccccc3)c12 [GSK2593067],3,3,0,0,0,10,0,0,29,0,37,31,19,0,80,83,13,98.4,43,38
COc1ccc(NC(=O)c2ccoc2)cc1-c1ccc(C(=O)NCC2CC2)cc1 [GW810437],0,7,0,6,7,0,33,0,0,7,3,0,0,1,0,0,0,0,12,14
Cc1ccc(Nc2ccnc(Nc3ccc(C)c(F)c3)n2)cc1O.Cl [GW582868],0,0,0,0,26,43,0,0,1,0,1,0,12,5,85,46,0,59,72,92.9
O=C(Nc1n[nH]c2nc(-c3ccccc3)ccc12)C1CC1 [SB-708999],0,3,46,0,0,99.5,0,0,5,5,0,33,26,12,9,11,0,42,4,5
CCn1cnc2c(NCc3ccccc3)ncnc21 [SKF-96418],0,0,7,17,0,4,19,0,0,3,0,0,0,0,0,0,0,0,0,0
CN1CCN(Cc2ccc(NC(=O)Nc3ccc(N(C)c4ccnc(Nc5ccc(CS(C)(=O)=O)cc5)n4)cc3)cc2)CC1.Cl [GW827654],0,0,0,0,0,78,58,46,45,21,5,23,9,0,49,99.8,95.2,99.8,100,84
Cc1ccc(NC(=O)c2cccc(N3CCCCC3)c2)cc1-c1ccc(C(=O)NCC2CC2)cc1 [GSK1917008],2,0,100,23,0,51,17,15,16,21,21,20,21,18,24,34,20,0,13,49
